The record followed here is PubChem BioAssay (NCI).

About 83,000 compounds went through this panel and 20% of them were active in at least one assay; those are over-represented in the sample as a whole.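 Negative percent growth values reflect cell death: -40 means 40% of the cells present at the start died, and -100 means all died.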 Unmarked numbers belong to inactive results. The source made the active and inactive calls. How the source made its calls: active means growth percent below 10; inactive means the rest.

Test systems include NCI-H23 lung; NCI-H226 lung; NCI-H322M lung; HOP-62 NSCLC; NCI-H460 lung; HOP-92 NSCLC; NCI-H522 lung; A549/ATCC NSCLC; 786-0 renal; DU-145 prostate; K-562 leukemia; MALME-3M melanoma; MDA-MB-231 breast; RXF 393 renal; SF-268 CNS; SF-295 CNS; SF-539 CNS; UACC-257 melanoma; M14 melanoma; COLO 205 colon.
Assay in all cases: NCI-60 one-dose screen, 48 h (100 = growth as untreated, 0 = no growth, -100 = all killed)
What all share (conditions): 10 µM unless noted

As for `Cc1cc(N2CCCCC2)nc(N2CCN(CC(=O)Nc3ccc4c(ccn4Cc4ccccc4)c3)CC2)n1`, the growth is 59.2% in the experiment with NCI-H23 lung; 65.1% in the experiment on NCI-H226 lung; 83% with NCI-H322M lung; 67.1% in the experiment on HOP-62 NSCLC; 56.5% in the experiment with NCI-H460 lung; 23.6% with HOP-92 NSCLC. The growth is 65.1% in the experiment on NCI-H522 lung; 49.2% in the experiment on A549/ATCC NSCLC; 68.6% in the experiment on 786-0 renal; 79.6% in the experiment with DU-145 prostate; 35.4% in the experiment on K-562 leukemia; 70.4% with MALME-3M melanoma. For the same compound, the growth was 64.3% in the experiment on MDA-MB-231 breast; 36.2% in the experiment on RXF 393 renal; 80.5% in the experiment on SF-268 CNS; 42.9% in the experiment with SF-295 CNS; 80.3% in the experiment on SF-539 CNS; 71% with UACC-257 melanoma. Moreover, in the experiment with M14 melanoma, the growth was 50.9%.
Turning to `CCCC(O)Cn1ncc(C(=O)OCC)c1NC(=O)NCc1cccc(F)c1` (stereo not given), the growth in the experiment with NCI-H23 lung is 91.2%; in the experiment with NCI-H226 lung, 112%; in the experiment with NCI-H322M lung, 93%; in the experiment with HOP-62 NSCLC, 100%; in the experiment with NCI-H460 lung, 107%; in the experiment on HOP-92 NSCLC, 71.3%. Moreover, the growth in the experiment with NCI-H522 lung is 58.6%; with A549/ATCC NSCLC, 88.4%; with 786-0 renal, 73.4%; in the experiment with COLO 205 colon, 111%; with DU-145 prostate, 99.4%; in the experiment on K-562 leukemia, 68.6%. The growth in the experiment with MALME-3M melanoma was 97.6%; in the experiment on MDA-MB-231 breast it was 103%; in the experiment with RXF 393 renal, 120%; in the experiment with SF-268 CNS it was 98.4%; with SF-295 CNS, 93.3%; in the experiment with SF-539 CNS, 94.8%. Moreover, the growth in the experiment on UACC-257 melanoma was 85.2%; in the experiment with M14 melanoma, 80.5%.
Take `COc1ccc2[nH]cc(-c3nc(-c4cn(C)c5ccncc45)cs3)c2c1`: the growth is 93.9% in the experiment with NCI-H23 lung; 106% with NCI-H226 lung; 90.9% with NCI-H322M lung; 95.4% in the experiment with HOP-62 NSCLC; -51% (active) with NCI-H460 lung; 98.2% with HOP-92 NSCLC. For the same compound, the growth is 65.4% with NCI-H522 lung; 6.03% (active) in the experiment on A549/ATCC NSCLC; 79% with 786-0 renal; 2.58% (active) with DU-145 prostate; -26.3% (active) with K-562 leukemia; 86.9% with MALME-3M melanoma. For the same compound, the growth is -61.7% (active) in the experiment on MDA-MB-231 breast; -86.8% (active) with RXF 393 renal; 87.1% in the experiment on SF-268 CNS; 76.3% with SF-295 CNS; -70.6% (active) in the experiment on SF-539 CNS; 92.7% with UACC-257 melanoma. The growth in the experiment on M14 melanoma is -88.7% (active).
`O=C1NC(=C(Cl)Cl)/C(=N/S(=O)(=O)N2CCCCC2)N1`: the growth was 53.9% in the experiment with NCI-H23 lung; 89.5% with NCI-H226 lung; 92.5% in the experiment on NCI-H322M lung; 62.1% with HOP-62 NSCLC; 94.2% in the experiment on NCI-H460 lung; -81.8% (active) with HOP-92 NSCLC. Also, the growth is -82.3% (active) in the experiment on NCI-H522 lung; 93.4% with A549/ATCC NSCLC; 2.47% (active) with 786-0 renal; -84.5% (active) in the experiment with COLO 205 colon; 101% with DU-145 prostate; -51.6% (active) in the experiment with K-562 leukemia. In addition, the growth in the experiment on MALME-3M melanoma was -73.6% (active); with MDA-MB-231 breast, -6.69% (active); in the experiment on RXF 393 renal, -39.8% (active); in the experiment with SF-268 CNS it was 28.3%; in the experiment on SF-295 CNS, 110%; in the experiment with SF-539 CNS, 11.8%. Also, the values for the growth with UACC-257 melanoma and in the experiment on M14 melanoma were 39.3% and 37.9%, respectively.
In the case of `Cc1nc2sc(C(=O)Nc3ccc(Cl)cc3)c(N)c2cc1C(O)c1ccccc1` (stereo not given), the growth with NCI-H23 lung is 42.6%; with NCI-H226 lung it was 57%; with NCI-H322M lung, 57.6%; with HOP-62 NSCLC, 45.1%; in the experiment on NCI-H460 lung it was 17.4%; in the experiment on HOP-92 NSCLC it was 44.8%. Further, the growth in the experiment on NCI-H522 lung is 33.2%; with A549/ATCC NSCLC, 42.1%; in the experiment with 786-0 renal it was 46.5%; in the experiment on DU-145 prostate, 34.7%; in the experiment with K-562 leukemia, 9.79% (active); with MALME-3M melanoma it was 44.1%. The growth with MDA-MB-231 breast was 52.2%; in the experiment with RXF 393 renal, 47.3%; in the experiment on SF-268 CNS it was 54.2%; in the experiment with SF-295 CNS, 44.5%; in the experiment on SF-539 CNS, 37.7%; with UACC-257 melanoma, 46.1%. For the same compound, the growth in the experiment on M14 melanoma was 19.7%.
For the compound `O=C1Nc2ccccc2C2c3cccn3-c3ccccc3N12` (stereo not given), the growth in the experiment on NCI-H23 lung is 81%; with NCI-H226 lung it was 89.5%; in the experiment with NCI-H322M lung, 83%; in the experiment on HOP-62 NSCLC it was 58.2%; in the experiment with NCI-H460 lung, 88.9%; with NCI-H522 lung it was 8.49% (active). Further, the growth was 61.7% in the experiment on A549/ATCC NSCLC; 87.8% in the experiment on 786-0 renal; 60.5% in the experiment on COLO 205 colon; 94.8% in the experiment with DU-145 prostate; 23.9% with K-562 leukemia; 71.7% with MALME-3M melanoma. The growth in the experiment with MDA-MB-231 breast is 47.1%; in the experiment on RXF 393 renal, 51.7%; in the experiment on SF-268 CNS it was 79%; with SF-295 CNS, 78.6%; in the experiment with SF-539 CNS, 83.2%; in the experiment with UACC-257 melanoma, 77.6%. Also, the growth with M14 melanoma is 53%.
For `Cc1c2ccccc2nc2c1ccc1cccnc12`, the growth in the experiment on NCI-H23 lung was 74.5%; in the experiment with NCI-H226 lung, 96.5%; in the experiment with NCI-H322M lung, 101%; in the experiment with HOP-62 NSCLC, 105%; with NCI-H460 lung, 73.8%; in the experiment with HOP-92 NSCLC it was 106%. Further, the growth was 63.5% in the experiment on NCI-H522 lung; 59.8% with A549/ATCC NSCLC; 95.8% in the experiment with 786-0 renal; 95.6% in the experiment with DU-145 prostate; 44.1% with K-562 leukemia; 88.3% in the experiment on MALME-3M melanoma. For the same compound, the growth in the experiment with MDA-MB-231 breast is 103%; with RXF 393 renal, 108%; with SF-268 CNS, 99.8%; in the experiment with SF-295 CNS, 89.3%; with SF-539 CNS, 100%; in the experiment with UACC-257 melanoma, 72.3%. Further, the growth in the experiment on M14 melanoma was 84.9%.
